The campaign covered roughly 360,000 compounds. About 3,500 (0.97%) were called active. This is one part of a sample in which actives are shown more often than they occur. A number with no mark means an inactive call.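 How the source made its calls: active means activation above a per-plate cutoff, the mean activation of sample wells on that plate plus 3 SD (cut at about 8% in these data); inactive means the rest.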
Each compound was assayed against Melanocortin receptor 4 (Homo sapiens) (UniProt P32245) (assay: activators of MC4R beta-arrestin recruitment – cell-based, luminescence, agonist arm of biased-ligand search, primary screen (AID 540308)). Conditions: U2OS MC4R beta-arrestin complementation, at 8.9 µM, hits give high values, percent of melanotan II response, DMSO zero.
Sequence of Melanocortin receptor 4 (Homo sapiens) (P32245 whole entry, looked up): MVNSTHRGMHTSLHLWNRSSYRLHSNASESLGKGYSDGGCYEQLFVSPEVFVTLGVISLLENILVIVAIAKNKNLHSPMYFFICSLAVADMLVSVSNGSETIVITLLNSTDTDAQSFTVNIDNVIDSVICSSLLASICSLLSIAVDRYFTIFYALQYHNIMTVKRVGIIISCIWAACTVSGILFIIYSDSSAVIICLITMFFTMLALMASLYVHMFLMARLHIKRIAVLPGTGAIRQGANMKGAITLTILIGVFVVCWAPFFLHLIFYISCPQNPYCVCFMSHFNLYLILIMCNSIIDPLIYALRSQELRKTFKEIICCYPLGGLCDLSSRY

SMILES | activation
O=C(Nc1ccc(F)cc1)Nc1nnc([C@H]2C[C@H](O)[C@@H](CO)O2)s1 | 0.21%
N#CC(=C1SC=CS1)c1nc(-c2ccccc2)cs1 | 30.3% (active)
O=C1N/C(=C/c2cccn2-c2ccccc2)C(=O)N1c1cccc(Cl)c1 | 30.7% (active)
OC[C@H]1O[C@@H](c2nc(-c3nc(-c4ccc(F)cc4)no3)cs2)[C@H](O)[C@@H](O)[C@H]1O | -1.58%
O=C(NCCCN1CCCCC1)c1ccc2c(c1)NC(=O)C(N1CCOCC1)S2 (stereo not given) | -0.87%
COc1ccc(NC(=O)c2cc(-c3cc(OC)c(OC)c(OC)c3)nc3ccccc23)c(OC)c1 | 1.47%
Cc1cc(C)cc(NS(=O)(=O)Cc2ccccc2)c1 | 0.25%
OC[C@@H]1CN(Cc2ccc3c(c2)OCO3)C[C@H](n2cnc3c(NCc4ccco4)ncnc32)O1 | 0.72%
CC1(C(=O)NS(=O)(=O)c2cccc(OC(F)F)c2)CCN1C(=O)C1CC1 (stereo not given) | -1.02%
CC1(C(=O)NS(=O)(=O)c2cccs2)CCN1C(=O)Cc1ccc(-c2ccccc2)cc1 (stereo not given) | 1.02%
Cc1ccccc1OCC(=O)Nc1nc(C)c(C(=O)N(C)C)s1 | -2.42%
Cc1ccc(SCC(=O)N2CCN(c3ccc(F)cc3)CC2)cc1 | -0.3%
CCN(c1ccccc1)S(=O)(=O)c1ccc(C(=O)Nc2nccs2)cc1 | 8.9% (active)
Cc1ccc(-n2nc3cc(C)c(NC(=O)c4cccnc4)cc3n2)cc1 | 2.16%
Cc1ccc(C(=O)Nc2sc(Cc3ccc4c(c3)OCO4)c(C)c2C(N)=O)cc1 | 0.85%
COc1cccc(Cn2cc(/C=N/NC(=O)c3cc(O)cc(O)c3)c3ccccc32)c1 | -2.32%
O=C(CCCN1C(=O)/C(=C/c2cccs2)SC1=S)Nc1ccc(O)cc1 | 20.4% (active)
CC(C)Nc1nc(NCCOc2ccccc2Cl)c2sccc2n1 | -1.08%
CCN(CC)C(=O)Oc1ccc(Br)cc1C(=O)Nc1ccc(F)c(Cl)c1 | 11.6% (active)
CCOc1ccc(C(=O)Nc2ccc(S(=O)(=O)NCC3CCCO3)cc2)cc1OCC (stereo not given) | -3.73%
Fc1ccccc1/C=N/Nc1cc(N2CCCCC2)ncn1 | 12.1% (active)
CNc1cnc(-c2cc(OC)c(OC)c(OC)c2)cn1 | 0.24%
COc1ccc(C(=O)n2nc(C)c(Br)c2C)cc1OC | 1.71%

SMILES | activation
CC(=O)NC(c1cccc(F)c1)c1nc(-c2cccc(F)c2)cs1 (stereo not given) | 0.2%
CC1(C(=O)NCC2CCOCC2)Cc2c(-c3cccc(C(N)=O)c3)ccnc2O1 (stereo not given) | 0.47%
O=C(NCCc1ccc(Cl)cc1Cl)c1cc([N+](=O)[O-])c[nH]c1=O | -2.62%
CCCNC(=O)C1(C)CCN(C(=O)c2cc(F)ccc2C)C1 (stereo not given) | -0.94%
COc1ccc(CNC(=O)c2ccc(Br)s2)cc1OC | -3.45%
COc1ccc(-c2noc(COc3ccc(Cl)c(C)c3)n2)cc1 | 9.56% (active)
CC(=O)Nc1ccc(CNc2nc(NCCN(C)C)nc3cc(-c4ccccc4)sc23)cc1 | 0.89%
Cc1ccc(C(=O)NC(=S)Nc2ccc(N3CCOCC3)cc2)cc1 | -0.72%
Fc1ccc(-c2csc(-c3ccc(C4SCCS4)cc3)n2)cc1F | 1.21%
Cc1cccc(NC(=S)Nc2ccc(Cl)c(Cl)c2)c1 | 8.62% (active)
Cn1c(Nc2ccc(F)cc2)nc2cc(-c3ccsc3)sc2c1=O | 2.85%
COc1ccc(Cl)cc1-n1c(C)cc(C(=O)OCC(=O)N2CC(=O)Nc3ccccc32)c1C | 15.3% (active)
COCCNc1ncnc2c1ncn2[C@H]1CN(CCN2CCOCC2)C[C@@H](CO)O1 | -1.53%
CC(=O)Nc1cc(-c2ccc(N3CCN(C)CC3)cc2)cn2c(-c3ccc(F)cc3)cnc12 | 0.23%
COc1ccc(Br)c(Cn2c(C)c(C(=O)NCc3cccs3)sc2=O)c1 | 0.68%
CCc1ccc(CN(C)C(=O)C2CCC(=O)N(Cc3cccc(OC)c3)C2)nc1 (stereo not given) | -1.43%
CS(=O)(=O)N1CCCCC1c1cc(C(=O)NCc2ccccc2)no1 (stereo not given) | 0.31%
CCN(CC)c1ccc(/C=N/NC(=O)CNC(=O)c2cccs2)cc1 | -1.48%
CC1(C(=O)NCc2cccc3ccccc23)CCN1Cc1ccc(-c2ccccc2)o1 (stereo not given) | -1.17%
CC(C)NC(=O)C1(C)CCCCCN1C(=O)c1ccc(-c2ccccc2)cc1 (stereo not given) | -1.12%
O=C(Nc1ccc2oc(-c3ccc4ccccc4c3)nc2c1)c1cccs1 | 14.3% (active)
Cc1ccc(-c2csc(SCC(=O)Nc3cc(C)on3)n2)cc1 | 12.5% (active)
CS(=O)(=O)c1cccc(-c2ccc3nncn3c2)c1 | 0.6%

SMILES | activation
O=C(c1cc(-c2cccc(O)c2)on1)N1CCc2ccccc2C1 | 11.5% (active)
NCCCNC(=S)NCCCN(Cc1ccc(Cl)cc1)c1ccc(Br)cn1 | 5.16%
Cc1ccc(CNC(=O)Nc2nnc([C@H]3C[C@H](O)[C@@H](CO)O3)s2)cc1 | -0.78%
COc1ccccc1Cn1c(CO)nc2ccccc21 | 1.82%
COc1ccc(NC(=O)C2(C)Cc3c(-c4ccc(C(N)=O)cc4)ccnc3O2)cc1 (stereo not given) | 0.47%
Cc1ccc(F)c(S(=O)(=O)NC(=O)C2(C)CCN2C(=O)CCc2cccs2)c1 (stereo not given) | 0.83%
O=C(Nc1cccc2cccnc12)c1ccc2sc([C@H]3C[C@H](O)[C@@H](CO)O3)nc2c1 | 0.55%
CCOC(=O)N1CCN(c2c(NCCN3CCN(c4ccccc4F)CC3)c(=O)c2=O)CC1 | -0.12%
CC(C)Oc1c(Br)cc(Br)cc1/C=N/NC(N)=S | 22.7% (active)
Cc1cccc(/C(N)=N/OC(=O)c2ccccc2Cl)c1 | -0.56%
COc1cc(NC(=O)c2cccs2)ccc1NC(=O)c1ccccc1Cl | 0.56%
CCOCC(=O)Nc1cc(OC)c(Cl)cc1OC | -0.35%
CCN1CCN(CCNC(=O)c2ccc(/C=C3/Sc4ccccc4N(Cc4cccc(C)c4)C3=O)cc2)CC1 | 13.8% (active)
O=C(CSc1cccc2cccnc12)N/N=C/c1cccnc1 | -5.02%
Oc1ccccc1N1CCN(c2ncnc3sc(-c4ccccc4)cc23)CC1 | 14.4% (active)
CCOc1ccc(/C=N/NC(=O)C(C)Sc2ccccn2)cc1OCC (stereo not given) | 2.39%
COc1cc(F)ccc1-c1cc(C(=O)NCC2CCCCC2)[nH]n1 | 1.24%
COc1ccc2sc(-c3ccc(S(C)(=O)=O)cc3)c(-c3ccc(C(N)=O)cc3)c2c1 | 0.87%
Cc1nc2nc(SCC(=O)Nc3cccc(F)c3)[nH]c2cc1Br | 4.22%
Clc1ccc2nc(-c3ccccc3)nc(C(Cl)Cl)c2c1 | 1.35%
NC(c1csc(NC(=O)Nc2cccc(C(F)(F)F)c2)n1)C1CCCCC1 (stereo not given) | 6.14%
Cc1ccc(Nc2nc(N)nc(CSc3nnc(C)s3)n2)cc1 | -0.99%
Cc1c(C(=O)N2CCN(c3ccc(F)cc3)CC2)oc2c1C(=O)CCC2 | -0.69%

SMILES | activation
O=C(NCc1cccnc1)c1cccnc1Sc1ccc(Cl)cc1 | 1.65%
COc1ccccc1C(=O)OCC(=O)NCCNC(=O)COC(=O)c1ccccc1OC | -1.16%
COc1ccc(S(=O)(=O)NNC(=O)Nc2ccc(C)cc2)c(OC)c1 | 0.62%
CCCS(=O)(=O)NC(=O)C1(C)CCN(C(=O)c2sccc2C)C1 (stereo not given) | -0.75%
CCOc1cc(NC(=O)Nc2ccccc2)c(OCC)cc1NC(=O)CC | 0.85%
CC(C)Cn1cc(-c2cncc3nccn23)cn1 | -1.32%
COc1ccc(C(CCNCc2ccccc2F)c2ccc(F)cc2)cc1 (stereo not given) | 2.17%
CC(=O)Nc1ccc(NC(=O)c2sc3nc4c(c(-c5ccc(C)cc5)c3c2N)CCC4)cc1 | 11.7% (active)
CCOC(=O)N(C)c1c(CC)nc2c(OCc3ccccc3C(=O)OC)cccn12 | -1.73%
COc1ccc(/C=C2/SC(=O)N(CCCCCC(=O)Nc3ccccc3C(=O)O)C2=S)cc1 | -0.47%
COCOc1cccc(CN2CCC(C)(Oc3ccc(SC)cc3)C2)c1 (stereo not given) | 0.12%
CCCNC(=O)C1(C)CCN1C(=O)Cc1ccc(-c2ccccc2)cc1 (stereo not given) | -0.78%
OC[C@@H]1CN(Cc2ccc(-c3ccccc3)cc2)C[C@H](n2cnc3c(NC4CCCC4)ncnc32)O1 | 5.7%
CCN(CC)c1ccc(C(=O)N/N=C/c2ccc(N3CCOCC3)cc2)cc1 | 26.7% (active)
CC1(C(=O)NS(=O)(=O)c2cccc(F)c2)CCN1C(=O)c1cccc2ccccc12 (stereo not given) | -0.68%
COc1ccc(C(=O)N2CCCCC2c2cc(C(=O)Nc3ccccc3)no2)cc1 (stereo not given) | -1.46%
CCNC(=O)C1(C)CCCN(C(=O)c2ccc3ccccc3n2)C1 (stereo not given) | -0.3%
CC1(C(=O)NS(=O)(=O)c2cccc(OC(F)F)c2)CCN1C(=O)COc1ccc(Cl)cc1 (stereo not given) | -1.09%
COc1cc(/C=C2\Oc3ccc(C#Cc4ccc(O)cc4)cc3C2=O)cc(OC)c1 | 10.2% (active)
CCSc1nc2sc3c(c2c(=O)[nH]1)CC(C)(C)OC3 | -0.6%
Cc1cc(Cl)ccc1-c1nc(NCCN(C)C)nc2ccsc12 | -0.54%

Reference: PubChem BioAssay AID540308 (The Scripps Research Institute Molecular Screening Center, 2011)
